Rows were chosen to be rich in hits. Some 6.8% of all compounds tested hit in one or more screens of this group.
Fluor 339 460: intrinsic fluorescence of library compounds, ex339/em460 – biochemical, MLSMR library, data from DPM-DC assay, artefact control, profiling panel; compound autofluorescence, ex339/em460 nm, NADH buffer; stronger effect = higher value; 1 = no-compound wells, NADH background; fluorescence fold increase at 10 µM; 65,000 tested, 5.5% active; AID 709;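 active = at 10 µM, mean starting fluorescence two-fold or more over control wells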;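 also: signal is the first read of a kinetic run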
Spn PMK inh: blocks S. pneumoniae phosphomevalonate kinase | AID 539 | inhibition, % at 10 µM | purified PMK, PK/LDH-coupled NADH absorbance 340 nm | 65,000 tested, 0.49% active;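 active = top-ranked compounds by inhibition in the single 10 µM screen, taking a fixed number of the strongest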;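 also: 0% = full reaction with DMSO carrier and 100% = background rate without enzyme reaction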
A340 absorber: compound absorbs light at 340 nm; 65,000 tested, under 10 active; compound absorbance at 340 nm, fold over control; fold change at 10 µM;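 active = at 10 µM dose, initial 340 nm absorbance at least 2 fold that of control wells; inactive = change under 2 fold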;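 also: initial absorbance extrapolated from kinetic A340 decline of NADH oxidation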
NADH coupling: inhibitors of enzymes used to reach an NAD/NADH endpoint; IC50, µM (doses to about 10 µM), without a hit: top-dose inhibition; 65,000 tested, 0.02% active; coupled PK/LDH NADH assays, four targets;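 active = single-dose screening hits from any of four coupled enzyme assays that gave an IC50 when retested across doses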;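 also: the DPM-DC format reads NADH fluorescence rather than 340 nm absorbance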
DPM-DC inhibit: blocks S. pneumoniae diphosphomevalonate decarboxylase. purified DPM-DC, PK/LDH coupled NADH fluorescence. calls only at 10 µM. 65,000 tested, 0.49% active. AID 556;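 active = the 320 compounds with the highest percent inhibition in the single-dose primary screen, excluding strongly autofluorescent ones, cut at about 32% in these data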;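 also: kinetic rate of NADH fluorescence loss reporting ADP formed by the decarboxylase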
MK inhibit: S. pneumoniae mevalonate kinase inhibition. purified MK, PK/LDH-coupled NADH absorbance 340 nm. inhibition, % at 10 µM. 65,000 tested, 0.48% active. AID 555;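 active = ranked among the strongest by inhibition in the single 10 µM screen, a fixed top-ranked set picked for dose follow-up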
Active calls of the source: *; i = inactive; nt = no result shown; + = active, no number.

SMILES	Fluor 339 460	Spn PMK inh	A340 absorber	NADH coupling	DPM-DC inhibit	MK inhibit
O=C(Cn1cc(C(F)(F)F)ccc1=O)N1CCN(S(=O)(=O)c2ccccc2)CC1	1.07	27.0*	0.99	9.0%	i	0.0
CC1=CC(C)(C)Nc2ccc(C)cc21	2.58*	6.0	1.01	7.0%	i	5.0
O=C(NCC1CCCO1)c1ccccn1 (stereo not given)	1.19	12.0	1	6.0%	i	6.0
COCCn1nnnc1C(c1ccccc1OC)N1CCc2ccccc2C1 (stereo not given)	1.04	18.0	0.98	4.0%	i	7.0
CCOC(=O)c1oc2ccccc2c1NC(=O)COc1ccc(F)cc1	3.89*	15.0	1.05	16.0%	i	8.0
Cn1c(-c2ccc(F)cc2)cnc1SCC(=O)N1CCCCC1	1.04	15.0	1	5.0%	i	0.0
O=C(NCCc1ccccc1)C1CCCN(S(=O)(=O)c2cccc3nsnc23)C1 (stereo not given)	1.04	4.0	1	3.0%	i	6.0
Cc1nc2ccccn2c1/C(O)=C1\C(=O)C(=O)N(CCCN(C)C)C1c1ccc(F)cc1 (stereo not given)	1.04	9.0	0.99	4.0%	i	7.0
Cc1ccc2c(c1)c1c(n2CC(O)CN2C(=O)CNC2=O)C(=O)CCC1 (stereo not given)	2.03*	7.0	1.1	8.0%	nt	9.0
O=C(COC(=O)c1ccccc1F)c1ccc(-n2nncc2-c2ccco2)cc1	1.04	14.0	1	10.0%	i	3.0
N#CC1=C(N)C(C#N)(C#N)[C@H](c2ccoc2)[C@H]2CN(Cc3ccccc3)CC=C12	2.34*	6.0	1.06	3.0%	i	0.0
NC(=O)C1CCN(c2nc(-c3ccccc3)nc3c2oc2ccccc23)CC1	2.15*	1.0	1.04	2.0%	i	5.0
CCCCn1c(Cl)nc2c1c(=O)n(C)c(=O)n2C	1.13	15.0	1.01	18.0%	i	40.0*
COC(=O)c1ccc(CSc2nc3ccccc3c(=O)n2Cc2ccco2)o1	1.03	0.0	1	4.0%	i	7.0
O=C1CCCc2c1nc(-c1ccccc1)n2O	2.11*	0.0	1.09	47.0%	nt	93.0*
CCc1cc2c(=O)c(-c3nc4ccccc4n3C)c(C(C)C)oc2c(CN2CCN(C)CC2)c1O	2.23*	19.0	1.12	13.0%	nt	6.0
O=C(CN1CCN(c2ncccn2)CC1)N1CCN(C(c2ccccc2)c2ccccc2)CC1	1.13	0.0	1.1	16.0%	i	49.0*
CCN(CC)Cc1c(O)ccc2c(-c3ccccc3)cc(=O)oc12	2.09*	10.0	1.09	9.0%	nt	7.0
Cc1cc2oc(=O)c3c(c2cc1OCc1nn[nH]n1)CCCC3	3.29*	5.0	1.09	4.0%	nt	2.0
CC1CC(C)CN(c2nc3c(c(=O)n(C)c(=O)n3C)n2CCSc2nc3ccccc3o2)C1 (stereo not given)	1.02	13.0	1.05	6.0%	i	6.0
N#Cc1nc(-c2cccs2)oc1NCc1ccccc1Cl	2.37*	6.0	1.03	4.0%	nt	2.0
Cc1cc2nc3c(c(=O)n2[nH]1)CCCC3	1.22	7.0	1.03	6.0%	i	6.0
Cn1c(SCc2ccc(C#N)cc2Cl)nc2ccccc21	1.06	1.0	1.02	3.0%	i	7.0
Cc1nn(-c2ccc(C(=O)O)cc2)c(N)c1-c1ccccc1	1.05	15.0	0.97	6.0%	i	3.0
Cn1c(-c2ccc(CN3CCCCC3)o2)nc2ccccc21	2.15*	2.0	1.1	3.0%	i	0.0
SMILES	Fluor 339 460	Spn PMK inh	A340 absorber	NADH coupling	DPM-DC inhibit	MK inhibit
COc1cc(-c2cc(C(F)(F)F)n3ncc(C(=O)O)c3n2)cc(OC)c1OC	1.11	2.0	1.1	4.0%	i	11.0
Cc1cc(=O)oc(C)c1C(=O)n1nc(C)c2c1C[C@@H]1[C@H]2C1(C)C	1.08	10.0	1.03	4.0%	i	0.0
COc1ccc(OC)c(S(=O)(=O)NCCC2=CCCCC2)c1	1.03	14.0	0.99	3.0%	i	0.0
CCOC(=O)c1oc2nc(C)c3c(c2c1N)CC(C)(C)OC3	3.91*	2.0	1.07	1.0%	nt	0.0
Cc1cccc(N(C)S(=O)(=O)c2ccc3[nH]cc(C(=O)N4CCOCC4)c(=O)c3c2)c1	2.04*	0.0	1.11	6.0%	i	5.0
N#CCCCCN1c2cccc3cccc(c23)S1(=O)=O	3.74*	10.0	1.03	5.0%	nt	0.0
COCC(C)NC(=O)c1ccccc1OC(C)=O (stereo not given)	2.03*	4.0	1.01	10.0%	i	10.0
CCOC(=O)C1CCN(C(c2cccc(OC)c2)c2sc3nc(C)nn3c2O)CC1 (stereo not given)	1.01	6.0	1.02	5.0%	i	8.0
CCSc1nnc(NC(=O)C(CC)Oc2ccccc2)s1 (stereo not given)	1.13	21.0	0.81	12.0%	i	14.0
COc1ccc(C(C#N)C2(C)OCCO2)cc1OC (stereo not given)	1.06	0.0	1.03	2.0%	i	5.0
CCOc1ccc(NC(=O)c2oc3ccccc3c2NC(=O)C(C)C)cc1	1.24	7.0	1.11	3.0%	i	1.0
COc1ccc(N(CC(=O)O)S(=O)(=O)c2cccnc2)cc1	1.12	11.0	1	9.0%	i	15.0
COc1cccc(C2=CC(c3ccccc3)n3ncnc3N2)c1 (stereo not given)	1.59	10.0	1.06	6.0%	i	1.0
CCCCC(=O)Nc1cccc2c1C(=O)N(c1ccccc1)C2=O	1.07	0.0	1.04	3.0%	i	9.0
Cc1ccc2c(CC(=O)OC(C)C(=O)NCc3ccc4c(c3)OCO4)coc2c1 (stereo not given)	1.02	12.0	0.99	5.0%	i	2.0
O=C(Cn1cccc1)N1CCN(C(c2ccccc2)c2ccccc2)CC1	1.03	11.0	0.98	12.0%	i	7.0
c1ccc(CC2CCN(c3nc(N4CCOCC4)nc(N4CCOCC4)n3)CC2)cc1	1.15	0.0	1.05	1.0%	i	4.0
Cc1sc2nc3n(c(=O)c2c1C)Cc1ccccc1-3	3.74*	10.0	1.12	7.0%	nt	3.0
CC(C)c1ccc(-c2nc3c([nH]2)c(=O)n(C)c(=O)n3C)cc1	2.51*	0.0	1.03	14.0%	+	7.0
O=C1CCCc2c1nc(-c1ccco1)n2O	3.9*	6.0	1.19	5.0%	nt	3.0
COc1ccc(C2(C(=O)NCCCN(C)C)CCOCC2)cc1	1.09	0.0	1.03	1.0%	i	4.0
COc1ccc2oc(=O)c(-c3nnc(NCc4ccco4)s3)cc2c1	1.86	1.0	1.04	0.0%	i	0.0
Cc1cccc(Nc2nc(N)nc(CN3CCN(c4ccc(F)cc4)CC3)n2)c1	1.11	7.0	1.01	5.0%	i	7.0
COc1cc(OC)c2c(C)c(Cl)c(=O)oc2c1	3.66*	9.0	1.08	5.0%	nt	0.0
